Only a selection was taken, and hits are over-represented in it overall.
HT1080 IDH1KD tx = HT-1080 IDH1 knockdown cell toxicity (counter line). 360,000 tested, 2% active. HT-1080 IDH1 knockdown viability, ATP luminescence, 48 h. Potency, µM (highest dose often 46.1 µM), without a hit: at the top dose activity, negative = toxicity, usual class: cytotoxic;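 note: potency is the fitted concentration of half-maximal effect; 0% = DMSO wells and -100% = cell-free medium wells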
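In this qHTS, HT-1080 cells depleted of IDH1 are exposed for 48 h at 37 °C to compound titrations. Toxicity is scored from CellTiter-Glo luminescence, with DMSO as full viability and medium alone as none.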
ALOX12 inh = inhibitors of human 12S-lipoxygenase ALOX12; P18054; purified 12hLO, xylenol orange hydroperoxide absorbance; Potency, µM (highest dose often 108 µM), without a hit: at the highest dose activity change, negative = inhibition, hits mostly inhibitors; 580,000 tested, 1.1% active; AID 1671190; note: potency is the fitted concentration of half-maximal effect
Target sequence (P18054 whole entry, looked up): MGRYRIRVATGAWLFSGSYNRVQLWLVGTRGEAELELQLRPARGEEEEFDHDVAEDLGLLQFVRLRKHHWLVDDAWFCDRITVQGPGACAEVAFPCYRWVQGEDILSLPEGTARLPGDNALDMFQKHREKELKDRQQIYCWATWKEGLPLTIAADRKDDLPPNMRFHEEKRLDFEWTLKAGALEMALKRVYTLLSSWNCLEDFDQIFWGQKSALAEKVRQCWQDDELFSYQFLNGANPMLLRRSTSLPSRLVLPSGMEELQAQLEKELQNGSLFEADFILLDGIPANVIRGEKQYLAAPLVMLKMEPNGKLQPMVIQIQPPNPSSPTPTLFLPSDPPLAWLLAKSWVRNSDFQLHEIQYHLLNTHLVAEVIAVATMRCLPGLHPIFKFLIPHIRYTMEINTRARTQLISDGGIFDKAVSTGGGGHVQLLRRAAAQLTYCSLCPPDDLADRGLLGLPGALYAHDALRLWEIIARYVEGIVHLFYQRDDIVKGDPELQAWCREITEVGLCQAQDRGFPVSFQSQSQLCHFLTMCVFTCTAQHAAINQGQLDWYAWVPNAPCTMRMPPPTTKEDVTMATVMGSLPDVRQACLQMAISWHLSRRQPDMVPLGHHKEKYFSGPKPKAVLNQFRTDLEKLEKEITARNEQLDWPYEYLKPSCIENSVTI
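Purified human 12hLO (150 nM final) in 25 mM Hepes, 0.01% Triton X-100, pH 7.0 was preincubated 15 min at room temperature with compound. Then 40 uM arachidonic acid was added, 30 min. Hydroperoxide was read by Fe-XO absorbance ratio 573/405 nm.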
IL1B secr inh = inhibitors of inflammasome signaling (IL-1 beta secretion); activity change, % at 57.5 µM; 360,000 tested, 4.7% active; THP-1 LPS/ATP IL-1B secretion, AlphaLISA, 16 h; hits give low values; in the data active = activity change below about -50%; inconclusive = mostly about -30% to -49%
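THP-1 cells pretreated 1 hr with compounds (up to 57.5 uM final), then stimulated with LPS (250 ng/mL final) plus ATP (1.25 mM final); secreted IL-1B measured by AlphaLISA after 16 hr, decreased signal indicating inhibition.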
HT1080-NT tox = kills 2HG-producing HT-1080-NT fibrosarcoma cells | HT-1080-NT fibrosarcoma viability, CellTiter-Glo ATP luminescence, 48 h | Potency, µM (top dose mostly 46.1 µM), without a hit: at the top dose activity, negative = less viability, hits mostly cytotoxic | 360,000 tested, 1.6% active;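 note: NT is the 2HG producing partner of a matched IDH1 knockdown line; potency is the fitted concentration of half-maximal effect; 0% = DMSO-treated cells and -100% = media-only wells without cells; nearly all actives have a fitted effect of over 55% in size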
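HT-1080-NT; 750 cells/well; 5% FBS RPMI; 48 h compound, 37 degrees C; CellTiter-Glo luminescence; curve fitting and curve-class assignment.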
DT40 TDP1 no CPT = qHTS for Inhibitors of human tyrosyl-DNA phosphodiesterase 1 (TDP1): qHTS in cells in absence of CPT | DT40 Tdp1-/- hTDP1 cells, no CPT, ATP luminescence, 48 h | Potency, µM (titrated, usually from 46.2 µM), for the others: top-dose activity change, negative = growth inhibition, actives largely listed as inhibitors | 420,000 tested, 15% active; note: potency is the fitted concentration of half-maximal effect; nearly all actives have a fitted effect of over 55% in size
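Compound effects on proliferation are scored in DT40 Tdp1-/-;hTDP1 cells in the absence of CPT. ATP levels (CellTiter-Glo luminescence) are recorded after a ≥48 hr, 37 °C incubation.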
DT40 TDP1 CPT = growth inhibition of DT40 Tdp1-/-;hTDP1 cells with camptothecin (screen for TDP1 inhibitors) | Potency, µM (titrated, usually from 46.2 µM), without a hit: at the top dose activity change, negative = growth inhibition, actives largely listed as inhibitors | 420,000 tested, 12% active | chicken DT40 Tdp1-/-;hTDP1 cells + 20 nM CPT, ATP luminescence, 48 h; note: potency is the fitted concentration of half-maximal effect; nearly all actives have a fitted effect of over 55% in size
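Cell growth measured by CellTiter-Glo luminescence after a minimum 48 h, 37 C compound exposure with 20 nM CPT in Tdp1-knockout DT40 cells stably expressing hTDP1, seeded 400/well; qHTS titration format.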
* marks the source's active call; other numbers are inactive results; [ ] = remark or other dose. Unless noted, calls come from the whole dose curve; as a rule, active = well fitted curve in the direction sought with a large enough effect; inconclusive = small, poorly fitted or top-dose-only effect, or another doubt; inactive = no such curve, though single readings can be large; an effect the other way counts as inactive or inconclusive. Unless noted, % is set by controls: 0 for no effect and ±100 for the full control effect.

`Cc1ccc(-c2csc3nc(C)n(-n4c(C)ccc4C)c(=O)c23)o1` gave HT1080 IDH1KD tx 0%, ALOX12 inh 2%, IL1B secr inh 1, HT1080-NT tox 3%, DT40 TDP1 no CPT 21µM* and DT40 TDP1 CPT 21µM*.
For O=S(=O)(NCc1nc2cccnc2n1Cc1ccc(F)cc1)c1ccc2c(c1)CCCC2 the results were ALOX12 inh -13%, DT40 TDP1 no CPT inconclusive and DT40 TDP1 CPT 18µM*.
Screening N#Cc1c(SCC(=O)N2CCOCC2)nc(N2CCCC2)c2c1CCCC2 returned ALOX12 inh -24%.
CNC(=O)[C@@H]1CN(Cc2c(F)cccc2Cl)C[C@H]1CO was read as ALOX12 inh 42%.
O=C(CCc1c[nH]c2ccccc12)N1CCC(n2c(C3CCCO3)nc3cc(C(F)(F)F)ccc32)CC1 (stereo unspecified) was read as ALOX12 inh 0%, DT40 TDP1 no CPT -13% and DT40 TDP1 CPT 10%[9.04 µM].
For Fc1ccccc1-c1ccc(-c2nc3ccc(Cl)cn3c2Nc2ccc(Cl)cc2)o1 the results were HT1080 IDH1KD tx inconclusive, HT1080-NT tox inconclusive, DT40 TDP1 no CPT 3.5µM* and DT40 TDP1 CPT 4.5µM*.
For CCCn1c(CC)nc([N+](=O)[O-])c1Sc1ccc(C)cc1 the results were HT1080 IDH1KD tx -29%, ALOX12 inh inconclusive, IL1B secr inh -68*, HT1080-NT tox -12%, DT40 TDP1 no CPT -29% and DT40 TDP1 CPT -2%.
Cc1cccc(/C=N/NC(=O)c2ccc(NC(=O)c3ccc(Cl)cc3)cc2)n1 was read as HT1080 IDH1KD tx 18µM*, ALOX12 inh 1%, IL1B secr inh 48, HT1080-NT tox 18µM*, DT40 TDP1 no CPT inconclusive and DT40 TDP1 CPT inconclusive.
For CC(C)NC(=O)N(C1CC1)C1CCOC2(CCN(C(=O)C3CCCC3)CC2)C1 (stereo unspecified) the results were ALOX12 inh 3%.
`COC(=O)[C@]12CCCCC=C1N(Cc1ccc(Cl)cc1Cl)C(=O)[C@H](CC(=O)NCCCN1CCCC1=O)C2` gave HT1080 IDH1KD tx -1%, ALOX12 inh 21%, IL1B secr inh -18, HT1080-NT tox -11%, DT40 TDP1 no CPT inconclusive and DT40 TDP1 CPT inconclusive.
Screening Cc1cccc(OC[C@H]2C[C@@H](NCc3cccc4c3OCO4)[C@H](O)[C@@H]2O)n1 returned ALOX12 inh 20µM*.
Screening BrC(/C=N/N1CCN(Cc2ccccc2)CC1)=C/c1ccccc1 returned HT1080 IDH1KD tx 7%, ALOX12 inh 0%, IL1B secr inh -82*, HT1080-NT tox -6%, DT40 TDP1 no CPT 6.5µM* and DT40 TDP1 CPT 13µM*.
Screening CCOC(=O)c1ccsc1NC(=O)CCS(=O)(=O)c1ccccc1 returned HT1080 IDH1KD tx -15%, ALOX12 inh 5%, IL1B secr inh -82*, HT1080-NT tox 2%, DT40 TDP1 no CPT inconclusive and DT40 TDP1 CPT inconclusive.
For O=c1[nH]c2cc3c(cc2cc1C(c1nnnn1Cc1ccccc1)N1CCCc2ccccc21)OCO3 (stereo unspecified) the results were HT1080 IDH1KD tx inconclusive, ALOX12 inh -29%, IL1B secr inh 28, HT1080-NT tox -27%[9.24 µM], DT40 TDP1 no CPT 23µM* and DT40 TDP1 CPT 21µM*.
`C[C@@H]1CN([C@@H](C)CO)C(=O)c2cc(NC(=O)C3CC3)ccc2O[C@@H]1CN(C)Cc1ccc(Cl)c(Cl)c1` gave HT1080 IDH1KD tx inconclusive, ALOX12 inh 5%, IL1B secr inh inconclusive, HT1080-NT tox -27%, DT40 TDP1 no CPT 23µM* and DT40 TDP1 CPT 21µM*.
Screening CCC(=O)c1ccc(OCC(O)CN(CCc2ccccc2)Cc2ccccc2)cc1 (stereo unspecified) returned HT1080 IDH1KD tx -10%, ALOX12 inh inconclusive, IL1B secr inh -80*, HT1080-NT tox inconclusive, DT40 TDP1 no CPT 21µM* and DT40 TDP1 CPT inconclusive.
For CCc1ccc(S(=O)(=O)/N=C2\C=C(Nc3ccc(C(=O)O)cc3)C(=O)c3ccccc32)cc1 the results were HT1080 IDH1KD tx 18µM*, ALOX12 inh -22%, IL1B secr inh -99*, HT1080-NT tox 16µM*, DT40 TDP1 no CPT 23µM* and DT40 TDP1 CPT 18µM*.
CC(C)(N)CN1CCOCC1 was read as ALOX12 inh 12%[22.9 µM].
CCOC(=O)[C@]12CCCC=C1N(Cc1ccccc1)C(=O)[C@H](CC(=O)NCCCOC)C2 was read as HT1080 IDH1KD tx 13%, ALOX12 inh inconclusive, IL1B secr inh 0, HT1080-NT tox 19%, DT40 TDP1 no CPT inconclusive and DT40 TDP1 CPT inconclusive.
Screening O=C(CN1C(=O)NC2(CCCC2)C1=O)OCc1ccc(Cl)c(Cl)c1 returned HT1080 IDH1KD tx -8%, ALOX12 inh -21%, IL1B secr inh -1, HT1080-NT tox -7%, DT40 TDP1 no CPT 21µM* and DT40 TDP1 CPT 16µM*.
COc1ccc(C)cc1NC(=O)c1nnn(-c2c(C)cccc2C)c1C was read as ALOX12 inh -23%, DT40 TDP1 no CPT 16µM* and DT40 TDP1 CPT inconclusive.
For COC(=O)C1(NC(=O)c2ccc3c(c2)OCO3)CCCCC1 the results were ALOX12 inh 4%.
Screening COc1ccc(C)cc1NS(=O)(=O)c1ccc(-c2cnc(C)o2)cc1 returned ALOX12 inh 1%.
Screening Cc1ccccc1Cn1cc(C(=O)N2CCN(C3CCCCC3)C(=O)C2)nn1 returned ALOX12 inh -14%.
Screening O=C1/C(=C/N(C(=O)c2ccco2)c2ccc(Cl)cc2)Sc2ccccc21 returned HT1080 IDH1KD tx 1%, IL1B secr inh inconclusive, HT1080-NT tox -12%, DT40 TDP1 no CPT 16µM* and DT40 TDP1 CPT 23µM*.
`COc1ccc(CCN2C(=O)c3[nH]nc(-c4ccccc4O)c3C2c2ccc(OC)cc2)cc1` (stereo unspecified) gave ALOX12 inh -1%, DT40 TDP1 no CPT inconclusive and DT40 TDP1 CPT inconclusive.
Cc1ccc(Cn2c(C)c(CNC3CCCCC3)c(C(=O)O)c2C)cc1 was read as ALOX12 inh -16%, DT40 TDP1 no CPT -8% and DT40 TDP1 CPT 0%.
Screening CC(C)Oc1cccc(-c2cc(C(=O)N3CCN(S(C)(=O)=O)CC3)c3ccccc3n2)c1 returned HT1080 IDH1KD tx 1%, ALOX12 inh 0%, IL1B secr inh 11, HT1080-NT tox -6%, DT40 TDP1 no CPT 10µM* and DT40 TDP1 CPT inconclusive.

Screens from PubChem.
